PP5 primary = inhibitors of human protein phosphatase 5 (PP5); purified PP5c, OMFP substrate fluorescence; inhibition, % at 6.7 µM; hit rate 0.18% among 320,000; AID 1987; P53041;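 active = inhibition above the campaign's mean inhibition across all tested compounds plus 3 SD, cut at about 9.5% in these data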;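 also: 0% = DMSO only and 100% = 100 µM cantharidin control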
PAFAH1B3 FP inh = blocks human PAF acetylhydrolase 1B catalytic subunit 3; recombinant PAFAH1B3, FP-rhodamine probe, fluorescence polarization; inhibition, % at 3.39 µM; hit rate 0.28% among 340,000; AID 492972;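 active = inhibition above the screen-wide average of all tested compounds plus 3 SD, cut at about 25% in these data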;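 also: 0% = enzyme with DMSO only and 100% = wells lacking PAFAH1B3 protein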
Target sequence (Q15102 whole entry, looked up): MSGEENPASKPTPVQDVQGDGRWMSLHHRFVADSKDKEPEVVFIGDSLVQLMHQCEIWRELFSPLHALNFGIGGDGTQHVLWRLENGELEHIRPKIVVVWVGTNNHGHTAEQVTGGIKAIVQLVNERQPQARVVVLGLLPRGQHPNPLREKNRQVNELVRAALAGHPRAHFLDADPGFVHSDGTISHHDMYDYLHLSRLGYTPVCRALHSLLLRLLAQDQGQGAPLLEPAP
pPAFAH FP inh = inhibitors of human plasma PAF acetylhydrolase (pPAFAH); Q13093; recombinant pPAFAH, FP-rhodamine probe fluorescence polarization; inhibition, % at 3.39 µM; hit rate 1.5% among 330,000;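 active = inhibition above the mean inhibition across the screen plus 3 SD, cut at about 25% in these data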;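 also: inhibitors block binding of the rhodamine activity-based probe so polarization drops; 0% = enzyme with DMSO and 100% = wells lacking pPAFAH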
PAFAH1B2 inh = inhibitors of human PAFAH1B2 | inhibition, % at 3.39 µM | recombinant PAFAH1B2, FP-rhodamine activity probe, fluorescence polarization | hit rate 1.2% among 340,000 | P68402;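 active = inhibition above the mean of all tested compounds plus 3 SD, cut at about 24% in these data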;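 also: 0% = enzyme with DMSO and 100% = wells lacking PAFAH1B2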
PAFAH2 inh = PAFAH2 (human) inhibition; inhibition, % at 3.39 µM; Q99487; recombinant PAFAH2, FP-rhodamine activity probe, fluorescence polarization; hit rate 0.99% among 340,000;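 active = inhibition above the mean over all tested compounds plus 3 SD, cut at about 30% in these data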;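 also: inhibitors block probe labeling of enzyme so polarization drops; 0% = enzyme with DMSO and 100% = wells lacking PAFAH2 protein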
PP1 counter = counter-screen for PP5 inhibitors: inhibitors of human PP1-alpha; P62136; hit rate 0.9% among 320,000; purified PP1alpha, OMFP fluorescence; AID 2235; inhibition, % at 6.7 µM;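 active = inhibition above the mean inhibition of all tested compounds plus 3 SD, computed separately for each screening campaign, cut at about 15% in these data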
Target sequence (P62136 whole entry, looked up): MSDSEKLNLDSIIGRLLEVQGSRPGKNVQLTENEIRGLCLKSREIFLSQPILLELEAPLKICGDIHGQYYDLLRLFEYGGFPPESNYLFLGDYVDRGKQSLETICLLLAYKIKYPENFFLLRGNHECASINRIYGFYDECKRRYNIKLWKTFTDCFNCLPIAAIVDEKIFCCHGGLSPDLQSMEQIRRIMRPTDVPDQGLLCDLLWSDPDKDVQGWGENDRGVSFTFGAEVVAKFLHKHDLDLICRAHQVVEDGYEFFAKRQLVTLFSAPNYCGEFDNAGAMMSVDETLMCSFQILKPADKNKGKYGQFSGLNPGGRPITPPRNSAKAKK
* marks the source's active call; other numbers are inactive results; ! = not active in a repeat. Only some compounds are listed: those with a hit (about 3.4% of all), similar ones and a draw of the others.

For CC(=O)c1ccc(OCc2cc(C(=O)N(C)C(C)c3ccon3)no2)cc1 (stereo not drawn) the results were PP5 primary -1, PAFAH1B3 FP inh 7, pPAFAH FP inh 4, PAFAH1B2 inh 1, PAFAH2 inh 6 and PP1 counter -1.
Screening O=C(CCc1nc2ccccc2s1)Nc1cccnc1 returned PP5 primary -1, PAFAH1B3 FP inh -4, pPAFAH FP inh 8, PAFAH1B2 inh 2, PAFAH2 inh 3 and PP1 counter -2.
Screening O=c1[nH]c(/C=C\c2cccc(Cl)c2)nc(O)c1[N+](=O)[O-] returned PP5 primary 1, PAFAH1B3 FP inh 12, pPAFAH FP inh 0, PAFAH1B2 inh 33*, PAFAH2 inh 5 and PP1 counter 3.
Screening CC(=O)OCC1=C(C(=O)O)N2C(=O)C(NC(=O)c3ccc(COc4cccc(Cl)c4Cl)o3)C2SC1 (stereo not drawn) returned PP5 primary 0, PAFAH1B3 FP inh 8, pPAFAH FP inh 30*, PAFAH1B2 inh 9, PAFAH2 inh 12 and PP1 counter 4.
`Cc1ccc(/C=C2\SC(=S)N(CCC(=O)NNC(=O)c3ccc(O)cc3)C2=O)cc1` gave PP5 primary -1, PAFAH1B3 FP inh -147, pPAFAH FP inh -46, PAFAH1B2 inh -86, PAFAH2 inh -124 and PP1 counter 3.
`COC(=O)Cc1ccc(NC(=S)NCCO)cc1` gave PP5 primary -4, PAFAH1B3 FP inh 4, pPAFAH FP inh 1, PAFAH1B2 inh 3, PAFAH2 inh 0 and PP1 counter -5.
Screening Cc1nc(C(Cl)(Cl)Cl)nc2[nH]ccc(=O)c12 returned PP5 primary 0, PAFAH1B3 FP inh 3, pPAFAH FP inh 4, PAFAH1B2 inh 5, PAFAH2 inh 2 and PP1 counter -1.
Cc1nn(C(C)(C)C)c(NC(=O)c2ccccc2)c1C#N was read as PP5 primary 2, PAFAH1B3 FP inh 7, pPAFAH FP inh 6, PAFAH1B2 inh 8, PAFAH2 inh -2 and PP1 counter 0.
`CC(=O)Oc1ccc2c(=O)c(Oc3ccccc3)coc2c1OC(C)=O` gave PP5 primary 1, PAFAH1B3 FP inh -1, pPAFAH FP inh 31*, PAFAH1B2 inh -1, PAFAH2 inh 46* and PP1 counter 0.
For Cn1cccc1CC(=O)N/N=C/C=C/c1ccco1 the results were PP5 primary 0, PAFAH1B3 FP inh 6, pPAFAH FP inh 27*, PAFAH1B2 inh -4, PAFAH2 inh 16 and PP1 counter 9.
For Nc1n[nH]c2c1C1(CCCCC1)Cc1ccccc1-2 the results were PP5 primary 2, PAFAH1B3 FP inh 7, pPAFAH FP inh -1, PAFAH1B2 inh 32*, PAFAH2 inh 1 and PP1 counter 1.
Screening N#C/C(=C\c1cn(CCOc2ccccc2)c2ccccc12)C(=O)NCc1cccs1 returned PP5 primary 2, PAFAH1B3 FP inh 6, pPAFAH FP inh 4, PAFAH1B2 inh 7, PAFAH2 inh -9 and PP1 counter 2.
`O=C(O/N=C/c1ccc(Br)cc1)c1ccc(F)cc1` gave PP5 primary 0, PAFAH1B3 FP inh 2, pPAFAH FP inh -2, PAFAH1B2 inh 45*, PAFAH2 inh 67* and PP1 counter -1.
Screening N#C/C(=C\c1ccc(OCc2ccc(C(=O)O)cc2)cc1)C(=O)NCc1ccccc1 returned PP5 primary -1, PAFAH1B3 FP inh 0, pPAFAH FP inh 4, PAFAH1B2 inh 3, PAFAH2 inh -11 and PP1 counter 2.
For Cc1cc(C(=O)NCC2COc3ccccc3O2)c2ccccc2n1 (stereo not drawn) the results were PP5 primary -1, PAFAH1B3 FP inh 1, pPAFAH FP inh 0, PAFAH1B2 inh -1, PAFAH2 inh 5 and PP1 counter -4.
Screening COc1ccc([C@@H]2CC=C(C(=O)O)[C@H](c3ccc(F)cc3)N2S(=O)(=O)c2ccccc2C)cc1 returned PP5 primary 0, PAFAH1B3 FP inh 1, pPAFAH FP inh 3, PAFAH1B2 inh 25*, PAFAH2 inh 1 and PP1 counter 1.
CN1CCC2(CC1)C1CN(C)CC=C1C(C#N)=C(N)C2(C#N)C#N (stereo not drawn) was read as PP5 primary -1, PAFAH1B3 FP inh 0, pPAFAH FP inh 5, PAFAH1B2 inh 4, PAFAH2 inh 3 and PP1 counter -5.
For COCCCNC1=C(Cl)C(=O)c2ccccc2C1=O the results were PP5 primary 2, PAFAH1B3 FP inh 9, pPAFAH FP inh 2, PAFAH1B2 inh 6, PAFAH2 inh 0 and PP1 counter -5.
For C=CCn1c(SC2CCOC2=O)nc2sc(C)c(C)c2c1=O (stereo not drawn) the results were PP5 primary 4, PAFAH1B3 FP inh 6, pPAFAH FP inh 8, PAFAH1B2 inh 2, PAFAH2 inh 3 and PP1 counter -3.
`O=C(O/N=C/c1ccc(Cl)cc1)C1CCCCC1` gave PP5 primary 2, PAFAH1B3 FP inh 12, pPAFAH FP inh 5, PAFAH1B2 inh 94*, PAFAH2 inh 77* and PP1 counter 2.
Screening CC1Cc2ccccc2N1Cc1cc(=O)c(OCC(=O)Nc2ccccc2)co1 (stereo not drawn) returned PP5 primary 2, PAFAH1B3 FP inh 1, pPAFAH FP inh 15, PAFAH1B2 inh 6, PAFAH2 inh 6 and PP1 counter 1.
Screening Cc1ccc(NC(=O)COC(=O)CCc2ccc(S(=O)(=O)N3CCOCC3)cc2)cc1C returned PP5 primary -2, PAFAH1B3 FP inh -3, pPAFAH FP inh 6, PAFAH1B2 inh 4, PAFAH2 inh 4 and PP1 counter -3.
`CCN1/C(=C/C=C/C=C/c2sc3ccccc3[n+]2CC)Sc2ccccc21` gave PP5 primary 5, pPAFAH FP inh -94 and PP1 counter 47*.
Screening CCCN1C(=O)C(NC(C)=O)c2ccccc21 (stereo not drawn) returned PP5 primary -1, PAFAH1B3 FP inh 3, pPAFAH FP inh 4, PAFAH1B2 inh 2, PAFAH2 inh 1 and PP1 counter -1.
For COc1cccc(C(=O)Nc2cc(C)on2)c1OC the results were PP5 primary 1, PAFAH1B3 FP inh 4, pPAFAH FP inh 2, PAFAH1B2 inh 0, PAFAH2 inh 6 and PP1 counter -10.
`CC(/C=C/c1ccco1)=N\NC(=O)c1cc(Cl)ccc1O` gave PP5 primary 1, PAFAH1B3 FP inh 10, pPAFAH FP inh 32*, PAFAH1B2 inh 10, PAFAH2 inh 17 and PP1 counter 2.
Screening N#C/C(=N\Nc1ccc(Cl)cc1)C(=O)c1ccsc1 returned PP5 primary 6, PAFAH1B3 FP inh 9, pPAFAH FP inh 33*, PAFAH1B2 inh 9, PAFAH2 inh 19 and PP1 counter 1.
